Assay outcomes from PubChem BioAssay.
Only some compounds are listed: those with a hit (about 4% of all), similar ones and a draw of the others.
ERAP1 inh = inhibitors of human ERAP1 aminopeptidase; recombinant ERAP1, Leu-AMC fluorescence, 60 min; inhibition, % at 10.7 µM; Q9NZ08; actives 0.15% (n = 340,000);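 active means mean replicate inhibition of at least 30%, or all replicates individually reaching that 30% level; inactive means mean below 30% and not every replicate reaching it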;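 further: 0% = neutral control wells and 100% = L-leucinethiol positive control wells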
AF4-AF9 inh = blocks AF4 peptide binding to human AF9. P42568. AlphaScreen, biotin-AF4 peptide binding to FLAG-AF9. AID 651704. actives 0.47% (n = 350,000). inhibition, % at 10 µM;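 active means every replicate reaching a set inhibition limit, whatever the replicate mean, cut at about 25% in these data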;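 further: 0% = plate neutral control median and 100% = total signal loss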
DENV2 CPE = inhibitors of DENV2 cytopathic effect. actives 1.7% (n = 350,000). CPE inhibition, % at 9.99 µM. DENV2-infected cells, cytopathic effect rescue, plate reader. AID 651640; in the data active means CPE inhibition above about 20%, passing the limit was not always enough; tested in BHK-21 cells;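 further: 0% = median of neutral control wells and 100% = median of positive control wells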
RAD52 anneal inh = blocks human RAD52 DNA annealing; inhibition, % at 18.7 µM; P43351; actives 0.46% (n = 360,000); recombinant RAD52 DNA annealing, FRET fluorescence; AID 651710;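 active means every replicate showing at least 50% inhibition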
Target sequence (P43351 whole entry, looked up): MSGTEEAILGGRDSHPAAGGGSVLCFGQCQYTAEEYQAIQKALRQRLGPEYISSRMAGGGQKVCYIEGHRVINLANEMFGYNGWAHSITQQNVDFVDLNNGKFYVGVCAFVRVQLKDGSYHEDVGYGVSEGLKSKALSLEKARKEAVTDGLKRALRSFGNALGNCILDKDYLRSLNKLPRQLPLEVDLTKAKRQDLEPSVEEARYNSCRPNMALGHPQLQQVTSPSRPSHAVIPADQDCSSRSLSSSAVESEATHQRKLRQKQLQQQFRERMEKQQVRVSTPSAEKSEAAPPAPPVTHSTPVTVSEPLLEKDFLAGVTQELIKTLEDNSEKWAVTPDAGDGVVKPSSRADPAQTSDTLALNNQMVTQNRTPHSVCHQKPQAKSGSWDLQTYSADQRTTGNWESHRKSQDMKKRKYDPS
FGF22 binding = FGF22 (human) thermal shift binding; activity (Tm shift, normalised), % at 9.99 µM; Q9HCT0; actives 1.5% (n = 340,000); recombinant FGF22 thermal shift, SYPRO orange fluorescence; percent of sucrose octasulfate shift, DMSO zero;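 active means mean Tm shift, scaled 0 neutral to 100 positive control, at about 1.3% or above, every replicate too, limit read from the data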
Target sequence (Q9HCT0 whole entry, looked up): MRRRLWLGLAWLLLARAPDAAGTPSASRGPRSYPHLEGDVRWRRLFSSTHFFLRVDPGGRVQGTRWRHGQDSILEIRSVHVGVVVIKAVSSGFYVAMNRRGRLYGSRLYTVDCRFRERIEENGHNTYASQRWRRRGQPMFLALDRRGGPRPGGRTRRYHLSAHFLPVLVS
Starred values were filed as active, the others as inactive; ? = inconclusive; · = no result shown.

SMILES	ERAP1 inh	AF4-AF9 inh	DENV2 CPE	RAD52 anneal inh	FGF22 binding
CN[C@@H](C)C(=O)NC[C@H]1O[C@@H](n2cnc3c(=O)[nH]c(N)nc32)[C@H](O)[C@@H]1O	-1.8	-3.0	2.3	-13.4	0.0
C=CC[C@H](O)c1ccc(O)c(F)c1	3.8	-2.2	1.8	-0.9	-0.2
CCCOC(=O)c1ccc(O)cc1	-2.6	-3.0	26.4*	-4.6	0.1
C[C@@H]1CN([C@@H](C)CO)S(=O)(=O)c2ccc(C#Cc3ccc(F)cc3)cc2O[C@H]1CN(C)C(=O)CN(C)C	-3.3	11.9	-3.7	54.9*	-0.7
C[C@H]1CN([C@@H](C)CO)C(=O)Cc2cc(NC(=O)Nc3cccc4ccccc34)ccc2O[C@@H]1CN(C)Cc1ccc(C(=O)Nc2ccccc2N)cc1	-0.1	-4.1	38.2*	1.3	0.0
OC1(c2cccs2)CN(c2ccccc2)C2=[N+]1CCCC2 (stereo not given)	0.2	-1.2	-2.2	0.7	43.4*
COc1ccc(CCN2C(=O)CSC2=S)cc1OC	-0.2	-1.0	2.8	-9.5	-0.2
Cc1cc(-c2nn(-c3ccccc3F)cc2CN2CCN(c3ccncc3)CC2)c(C)s1	2.8	32.3*	-8.9	47.1	0.0
CCC(=O)N(C)C[C@H]1Oc2cc(C3=CCCC3)ccc2S(=O)(=O)N([C@H](C)CO)C[C@H]1C	2.5	-9.4	-7.6	-2.7	-0.8
COc1ccc([C@@H]2CC=C(C(=O)O)[C@H](c3ccccc3)N2S(=O)(=O)c2ccc(C)cc2)cc1OC	0.9	2.8	48.8*	-11.1	-0.2
COc1cc(OC)cc(C(=O)NCC(=O)OCC(=O)c2ccc3c(c2)-c2ccccc2C3)c1	1.3	-1.2	-10.6	-51.6	44.8*
COc1ccc2c3c(n(C)c2c1)[C@H](CO)N(C(=O)CN(C)C)CC31CCN(C(=O)C2CCC2)CC1	-7.8	-0.8	0.8	25.5	-0.1
Cc1ccc(C(=O)N2CCCC(Nc3ccc(F)c(F)c3)C2)cn1 (stereo not given)	1.2	-1.0	-2.3	-20.4	-0.3
Cc1ccc(-c2nc(N3CCN(C)CC3)c3ccccc3n2)cc1	-6.6	2.4	24.9*	4.7	0.3
COc1ccccc1C1NC(=O)NC(C)=C1C(=O)Nc1cccc(C)c1C (stereo not given)	5.3	4.0	13.3	-8.6	-0.1
COc1ccc(-c2ccc([C@H]3[C@@H](CO)N4CCCCN(CC5CCOCC5)C[C@@H]34)cc2)cc1	-0.8	5.2	24.1*	19.7	-0.3
Cc1cc(NC(=S)NC(=O)c2ccco2)c2ccccc2n1	-2.0	-2.8	10.4	-10.8	43.0*
NC(=S)NCc1cccnc1	-2.1	-11.2	-8.8	11.4	43.3*
COc1ccc(-c2noc(CN3CCC(Cc4ccccc4)CC3)n2)cc1	1.2	-13.3	·	-44.0	0.2
O=C(CCCCn1ccc(=O)[nH]c1=O)Nc1ccc(O)c(C(=O)O)c1	3.7	-1.7	-1.5	-20.8	43.1*
CN(C)CC(=O)N[C@H]1C[C@@H]2O[C@H](CO)CC[C@@H]2O[C@@H]1CCc1ccc(C#Cc2ccccc2)cc1	-2.1	5.4	-6.5	59.7*	0.3
C[C@@H]1CCC[C@]2(O[C@@H](CCO)C[C@@H](O)[C@@H]2O)O1	-0.6	0.8	34.5*	-3.3	0.1
Nc1nc(Cl)cc(Nc2ccccc2Cl)n1	1.5	?	-0.2	-0.5	0.0
COc1ccc2c3c(n(C)c2c1)[C@H](CO)N(Cc1ccccc1)CC31CN(S(C)(=O)=O)C1	·	6.1	-2.0	·	·
CNC(=O)c1c(NC(=O)c2ccc(S(=O)(=O)N(C)c3ccccc3)cc2)sc2c1CCN(C(C)C)C2	-1.4	1.5	96.1*	-184.0	0.0
SMILES	ERAP1 inh	AF4-AF9 inh	DENV2 CPE	RAD52 anneal inh	FGF22 binding
COC(=O)c1cc(=O)n(-c2ccccc2)c(=Nc2ccccc2)s1	7.0	28.1*	-0.9	-4.6	0.2
NC(=O)[C@@H]1[C@H]2C(=O)O[C@H](c3ccccc3)[C@H](c3ccccc3)N2[C@H](c2ccc(O)cc2)[C@@]12C(=O)Nc1ccc(C#CC3(O)CCCCCC3)cc12	-2.0	2.4	10.3	9.7	-0.5
COc1ccc2c3c([nH]c2c1)[C@@H](CO)N(Cc1ccccc1)CC31CCN(C(=O)c2cccnc2)CC1	-1.5	-0.4	0.3	-57.6	-0.1
COc1ccc2c3c(n(C)c2c1)[C@@H](CO)N(C(=O)Nc1ccc(F)cc1)CC31CN(Cc2ccccc2F)C1	-6.3	?	10.7	-34.3	-0.2
CCCC#Cc1ccc2c(c1)O[C@H](CN(C)Cc1ccc3c(c1)OCO3)[C@H](C)CN([C@H](C)CO)S2(=O)=O	3.4	4.3	-2.6	7.6	-0.8
C/C=C/c1ccc2c(c1)O[C@@H](CN(C)C(=O)Nc1ccccc1)[C@H](C)CN([C@H](C)CO)S2(=O)=O	-1.5	2.0	27.7*	-3.4	0.8
CC(C)NC(=O)N1CCCCN2[C@H](CO)[C@@H](c3ccc(C#Cc4ccccc4F)cc3)[C@H]2C1	-1.1	-1.7	-13.4	21.7	-0.4
C[C@H](CO)N1C[C@H](C)[C@@H](CN(C)C)Oc2ccc(NC(=O)Nc3ccc(F)cc3)cc2C1=O	0.2	-2.3	75.3*	8.2	-0.4
CCCC(=O)Nc1ccc2c(c1)OC[C@H](C)N(C(=O)CN(C)C)C[C@@H](C)[C@H](OC)CN(C)C2=O	·	-9.7	3.8	5.9	-0.1
FC(F)(F)c1ccccc1NC(=S)NC1CCN(Cc2ccccc2)CC1	-1.0	4.0	?	1.2	43.8*
Cc1ccccc1-c1cc(C(=O)O)nn1CC1CC(c2cccc([N+](=O)[O-])c2)=NO1 (stereo not given)	·	-9.0	126.1*	-24.8	-0.4
O=C(O)CC(NC(=O)C12CC3CC(CC(C3)C1)C2)c1ccc(OC2CCCC2)cc1 (stereo not given)	1.5	-4.1	22.3*	-5.5	42.1
Cc1ncc(CN2CCN(CCc3ccccc3)C(CCO)C2)s1 (stereo not given)	1.7	0.3	1.7	-12.1	42.8
CCN1CCN(Cc2ccc(NC(=O)c3ccc(C)c(NC(=O)c4c[nH]c5cc(C(F)(F)F)ccc5c4=O)c3)cc2C(F)(F)F)CC1	2.6	2.2	2.5	-9.0	-0.3
COC(=O)c1ccc(NC(=O)C2CCCN(S(=O)(=O)c3cnc[nH]3)C2)cc1 (stereo not given)	-0.6	5.2	0.7	-9.0	-0.1
CCCNC(=O)N1CC2(CN(C(=O)c3cccnc3)C2)c2c([nH]c3cc(OC)ccc23)[C@@H]1CO	·	1.4	-18.0	·	-0.1
Oc1ccc(N=Nc2c(O)ccc3ccccc23)cc1	1.3	6.0	-4.7	-13.4	·
C[C@H]1CN([C@@H](C)CO)C(=O)c2cc(C#CC3CCCCC3)cnc2O[C@@H]1CN(C)S(C)(=O)=O	-2.4	1.5	1.2	-5.7	-0.3
Cc1ccc(S(=O)(=O)N[C@H]2CC[C@@H](CCNC(=O)C3CCCC3)O[C@H]2CO)cc1	1.3	0.5	5.7	-3.1	-0.2
